Assay outcomes: PubChem BioAssay, several laboratories
Vc quorum ag: inducers of Vibrio cholerae quorum light production without autoinducers; V. cholerae BH1578 lux reporter, luminescence, 6 h; activation, % at 18.7 µM; 0.16% of 350,000 active; AID 588436; in the data active = activation mostly above about 9.7%, no sharp cut-off
PrPC TRFRET: reduces human prion protein on the cell surface. P04156. cell surface PrPC, TR-FRET read-out. inhibition, % at 13.8 µM. 0.43% of 370,000 active. AID 720596; in the data active = inhibition above about 24%; also: 0% = median of the test wells and 100% = reference compound wells
3CLpro inhibitor: SARS-CoV 3CLpro protease inhibition; P0C6X7; recombinant SARS-CoV 3CLpro, quenched FRET peptide cleavage; inhibition, % at 6 µM; 0.14% of 290,000 active; in the data active = inhibition above about 12%
Mtb FBA inh: inhibits M. tuberculosis FBA enzyme; AID 588726; inhibition, % at 1 µM; purified M. tuberculosis FBA, fluorescence read-out; 2.3% of 360,000 active; in the data active = inhibition above about 27%;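 also: 0% = vehicle and 100% = reference inhibitor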
Target sequence (P9WQA3 whole entry, looked up): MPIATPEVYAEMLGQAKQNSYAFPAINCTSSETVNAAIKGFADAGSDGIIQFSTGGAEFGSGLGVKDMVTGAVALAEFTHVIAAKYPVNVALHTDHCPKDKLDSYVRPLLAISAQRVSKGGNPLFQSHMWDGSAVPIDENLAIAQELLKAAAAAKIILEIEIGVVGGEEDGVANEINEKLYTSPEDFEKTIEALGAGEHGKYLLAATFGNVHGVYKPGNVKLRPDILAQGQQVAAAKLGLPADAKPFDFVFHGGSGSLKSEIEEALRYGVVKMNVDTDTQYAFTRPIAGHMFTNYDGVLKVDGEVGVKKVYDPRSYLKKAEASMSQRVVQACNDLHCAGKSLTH
GDH-TPI inh: counter-screen for M. tuberculosis FBA inhibitors: GDH-TPI coupled enzymes | GDH-TPI coupled enzyme counterscreen, NADH absorbance | inhibition, % at 4.8 µM | 1.2% of 360,000 active | AID 588335; in the data active = inhibition above about 30%;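 also: 0% = DMSO wells and 100% = wells lacking the enzyme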
The depositor's hits bear a star; i = inactive; nt = no result given; + = active, no number. Only some compounds are listed: those with a hit (about 3.9% of all), similar ones and a draw of the others.

SMILES	Vc quorum ag	PrPC TRFRET	3CLpro inhibitor	Mtb FBA inh	GDH-TPI inh
CS(=O)(=O)c1sc(C#N)c2c1C(=O)CC(c1ccccc1)C2 (stereo unspecified)	-1	51*	1	0	2
COc1ccc(NC(=O)c2sc3nc(-c4cccnc4)ccc3c2N)cc1OC	i	-10	-9	-1	43*
O=C(Nc1ccc(-c2cn3ccccc3n2)cc1)c1cccs1	-1	-4	-4	0	14
Cc1sc2ncnc(SCC(=O)N3CCCCC3)c2c1C	-9	7	-4	1	11
CCNC(=S)N(Cc1ccc2c(c1)OCO2)C1CC(=O)N(c2ccc(OC)cc2)C1=O (stereo unspecified)	50*	-13	-1	1	-6
COc1[nH]c2ccc(F)cc2c1C(=O)OCC1CCN(CCNS(C)(=O)=O)CC1	i	-11	nt	-1	-14
Clc1ccccc1-c1nnc(-c2cccnc2)o1	0	-3	0	1	-4
COc1cccc(CNC(=O)C2CCCN(S(=O)(=O)c3c(C)noc3/C=C/N(C)C)C2)c1 (stereo unspecified)	-11	4	-4	0	34*
C[C@@]12C(=O)Nc3ccccc3C(=O)N1[C@H]1c3cc(Cl)ccc3OC[C@@H]1[C@@H]2c1ccccc1	0	3	nt	3	18
Cc1ccc(C(=O)N2CCCC2)cc1S(=O)(=O)N1CCCCC1	i	-6	-4	1	4
COC(=O)c1c2[n+](cc3cc(OC)c(OC)cc13)CCc1cc(OC)c(OC)cc1-2	-2	-37	nt	0	43*
O=C(CCCSc1nc(-c2ccco2)cc(C(F)(F)F)n1)NCc1cccs1	1	12	2	-4	10
CCOC(=O)c1sc(NC(=O)CSc2ncn[nH]2)c(C#N)c1C	-5	1	1	-1	31*
CN1CCN(c2ccc(NC(=O)c3ccc(-c4ccc(Br)cc4)o3)cc2)CC1	0	-24	-7	-1	15
O=C1CCCCCN1C(=O)c1cccc(C(=O)N2CCCCCC2=O)c1	i	-4	0	-4	-16
O=C(/C=C/c1cccc(O)c1)c1ccc(N2CCOCC2)cc1	0	-10	-2	-2	43*
O=C(CC1S/C(=N/N=C/c2ccco2)NC1=O)Nc1cccc(Cl)c1Cl (stereo unspecified)	0	4	1	0	42*
CC(CCN1CCC(C(O)(c2ccccc2)c2ccccc2)CC1)Oc1cccc(Cl)c1 (stereo unspecified)	nt	-15	nt	nt	nt
CN1C(=O)C2(N=c3ccccc3=N2)c2ccccc21	0	nt	-2	30*	19
CN(C)CCCNS(=O)(=O)c1ccc(N2CCC(c3ccc(Cl)cc3)=N2)cc1	nt	-5	4	nt	nt
O=C(NCc1cccc(F)c1)c1ccc2nc(N3CCOCC3)sc2c1	0	-1	-7	0	0
Cc1ccc(C(=O)N/N=C\C=C\c2ccc(Br)cc2)cn1	1	1	-2	-3	35*
Clc1cccc(Cl)c1/C=N/Nc1c(Cl)cncc1Cl	0	3	5	0	4
COc1cc(/C=C2/C(=O)N(c3ccc([N+](=O)[O-])cc3)N=C2N2CCOCC2)ccc1O	0	2	-6	-7	39*
Oc1cccc(/C=N/Nc2ncnc3c2ncn3Cc2ccccc2)c1	1	-3	-2	2	37*
SMILES	Vc quorum ag	PrPC TRFRET	3CLpro inhibitor	Mtb FBA inh	GDH-TPI inh
CCCOC(=O)c1ccc(-c2ccc(C=O)o2)cc1	0	0	1	5	36*
Cc1cc(-c2nc3ncccc3o2)ccc1NC(=O)CC(C)C	nt	-1	-5	+	14
CCOC(=O)C1CCN(S(=O)(=O)c2cccc(-c3cn4cccnc4n3)c2)CC1	-2	2	-2	+	8
CC(C)C1C(=O)N(Cc2cn(Cc3ccco3)nn2)CCS(=O)(=O)N1Cc1ccc(-c2ccc(F)cc2)cc1 (stereo unspecified)	-1	7	nt	-2	-11
Cc1ccc(CN2CCSc3ccc(C(=O)NCCCN4CCN(C)CC4)cc32)cc1	0	-3	-4	161*	5
O=C(COC(=O)CSc1ccc(Cl)cc1)NCCc1ccccc1	i	5	nt	3	4
CCn1cc(C(=O)NCc2cccc(F)c2)c(=O)c2cc(F)c(N3CCN(C(=O)c4ccco4)CC3)cc21	-1	-3	2	38*	1
Cc1cc(=O)oc2cc(NC(=O)CCCC(=O)O)ccc12	i	0	4	+	19
O=C(O)c1ccc(N=NN2CCCCCC2)cc1	-3	-9	8	-2	23
Nc1c(C(=O)NCc2ccco2)c2nc3ccccc3nc2n1CCc1ccc(F)cc1	0	-6	1	28*	4
CCc1ccc(NC(=O)Cn2c3[n+](c4c(F)c(F)ccc42)CCCCC3)cc1	1	-1	6	-2	0
CC(C)OC(=O)C1=CNCC(C)(C)c2c1[nH]c1cc(F)ccc21	nt	8	nt	nt	nt
NC(=O)c1ccc(/C=N/O)[n+](Cc2ccccc2)c1	i	2	-3	-3	35*
CC(C)[C@H](NS(=O)(=O)c1ccc(F)cc1F)C(=O)N1CCC[C@H]1C(=O)NCCc1ccccc1Cl	nt	1	nt	nt	nt
CCOC(=O)N1CCN(C(=O)C[C@@H]2C(=O)N3CCCC4=C3[C@@]2(C(=O)OCC)CCC4)CC1	nt	9	nt	nt	nt
Cc1cc(C)c(S(=O)(=O)Cc2ccccc2)c(Cl)n1	1	-3	-4	1	-11
CCC[C@@H](NS(=O)(=O)c1ccc(C)cc1)C(=O)Oc1ccc2c3c(c(=O)oc2c1)CCC3	0	9	3	+	13
Cc1nnsc1S(=O)c1ccc(Cl)c(Cl)c1 (stereo unspecified)	i	-4	-3	-2	-1
COC(=O)N/N=C/c1ccc(-c2cccc(Cl)c2)o1	0	-12	2	-6	31*
O=[N+]([O-])c1ccccc1S(=O)(=O)Nc1cccc(-c2ccc(N3CCOCC3)nn2)c1	-6	-3	nt	0	9
S=c1[nH]nc(-c2cc3c(s2)-c2ccccc2CC3)o1	0	-5	-2	+	22
Cc1cc(=O)oc2c3c(cc(OCC(=O)NCCC(=O)O)c12)OC(C)(C)CC3	i	-2	1	+	25
Cc1ccc(CNC(=O)C2CCN(S(=O)(=O)c3c(C)noc3/C=C/c3ccco3)CC2)cc1	-1	2	3	-4	37*
CC(C)CCOCc1nc2sc3c(c2c(=O)[nH]1)CCC(C)C3 (stereo unspecified)	i	5	-2	0	10
Cc1c(C(=O)N2CCC(C)(C(=O)NS(=O)(=O)C3CC3)C2)oc2ccccc12 (stereo unspecified)	0	-11	nt	2	12
N#Cc1c(-c2cccnc2)cc(-c2ccccc2)nc1N	-1	-4	2	+	9
CCCOc1ccc(NC(=O)C2CC(=O)N/C(=N/N=C(C)/C=C/c3ccc(N(C)C)cc3)S2)cc1 (stereo unspecified)	i	4	2	-3	32*
CO[C@@H]1CN(C)C(=O)c2ccc(NS(=O)(=O)c3c(C)noc3C)cc2OC[C@@H](C)NC[C@@H]1C	nt	4	nt	nt	nt
